Experimental findings from PubChem BioAssay (NCI) are described below.

The panel holds about 83,000 compounds, 20% with a hit somewhere; the sample as a whole holds those more often.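 Each cell line was grown in a 96-well plate and treated with one concentration of compound for 48 hours. Values below 10 were considered active.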 Values without a mark were called inactive. The source made the active and inactive calls.

Common to all, as to assay: NCI-60 one-dose screen, 48 h (100 = growth as untreated, 0 = no growth, -100 = all killed)
What all share (settings): 10 µM unless noted

The test system of experiment [1] is SK-MEL-2 melanoma.
In experiment [2] the test system is EKVX NSCLC.
In experiment [3] the test system is SN12C renal.
Experiment [4] concerns UO-31 renal.
In experiment [5] the test system is TK-10 renal.
The subject of experiment [6] is ACHN renal.
In experiment [7] the test system is CAKI-1 renal.
Experiment [8] deals with A498 renal.
Experiment [9] concerns MOLT-4 leukemia.
Experiment [10] deals with SR leukemia.
For experiment [11], the system named is RPMI-8226 leukemia.
In experiment [12] the test system is OVCAR-8 ovarian.
In experiment [13] the test system is OVCAR-5 ovarian.
Experiment [14] deals with OVCAR-4 ovarian.
Experiment [15] has as its system SK-OV-3 ovarian.
Experiment [16] has as its system IGROV1 ovarian.
Experiment [17] has as its system OVCAR-3 ovarian.
Experiment [18] concerns HS 578T breast.
For experiment [19], the system named is NCI/ADR-RES ovarian.

For `NC(=N\N=C/c1ccccc1[N+](=O)[O-])/C(N)=N\N=C/c1ccccc1[N+](=O)[O-]`, the growth is 98.4% in experiment [1]; 98.5% in experiment [2]; 108% in experiment [3]; 116% in [4]; 99.6% in experiment [5]; 109% in experiment [6]. Moreover, the growth in experiment [7] was 95.2%; in experiment [8], 85.9%; in [9], 113%; in experiment [10] it was 107%; in experiment [11], 88.2%; in experiment [12], 109%. Further, the growth in experiment [13] is 109%; in [14] it was 111%; in experiment [15], 102%; in [16] it was 136%; in [17] it was 116%; in experiment [18] it was 100%. In addition, the growth in [19] is 114%.
In the case of `Cc1occc1-c1n[nH]c(=S)n1N1C(=O)CSC1=S`, the growth was 107% in experiment [1]; 99.1% in experiment [2]; 99.2% in experiment [3]; 77.6% in [4]; 99% in [5]; 102% in experiment [6]. Moreover, the growth is 85.4% in [7]; 101% in experiment [8]; 99.7% in [9]; 102% in experiment [10]; 93.8% in experiment [11]; 101% in [12]. Besides, the growth is 99.6% in [13]; 107% in [14]; 106% in experiment [15]; 102% in [16]; 103% in experiment [17]; 101% in [18]. Moreover, in [19], the growth is 101%.
For `Cc1cc(C)c2c(-c3nnc(N)s3)cc(=O)oc2c1`, the growth in experiment [1] is 114%; in [2], 97.2%; in [3], 99.3%; in [4], 88%; in [5], 108%; in [6] it was 105%. Besides, the growth was 89.3% in [7]; 79.9% in experiment [8]; 106% in experiment [9]; 105% in experiment [10]; 72.3% in experiment [11]; 102% in experiment [12]. Further, the growth in experiment [14] was 100%; in experiment [15], 108%; in experiment [16], 101%; in experiment [18], 92.4%; in experiment [19], 102%.
With `N#C/C(=C/C=C/c1cccc(Cl)c1)S(=O)c1ccccc1` (centres undefined), the growth in experiment [1] is -12.3% (active); in [2], -56.3% (active); in experiment [3], -55.4% (active); in experiment [4] it was -65.6% (active); in [5] it was -82.5% (active); in experiment [6], -82.6% (active). In addition, the growth in experiment [7] is -68.2% (active); in [8], -69.9% (active); in experiment [9] it was -0.839% (active); in [10], 1.43% (active); in experiment [11] it was -13.4% (active); in experiment [12], -2.48% (active). For the same compound, the growth in experiment [14] was -52.9% (active); in [15], 19.6%; in experiment [16] it was -25.7% (active); in experiment [17], -86.1% (active); in [18], 11.6%; in [19], 7.8% (active).
For the compound `Cc1ccc2[nH]c(=O)c3c(c2c1)OC(N)=C(C#N)C31c2cc(Br)ccc2-c2ccc(Br)cc21`, the growth was 77.1% in experiment [1]; 60.3% in experiment [2]; 82.7% in experiment [3]; 58.3% in experiment [4]; 84.2% in [5]; 62.3% in experiment [6]. In addition, the growth is 49.1% in [7]; 79.7% in [8]; 62.3% in experiment [9]; 72.2% in [10]; 3.77% (active) in experiment [11]; 61.1% in [13]. The growth in experiment [14] was 21%; in experiment [15] it was 91.8%; in [16], 40.1%; in [17] it was 58.9%; in experiment [18], 70.8%; in experiment [19], 82.3%.
As for `N#C/C(=C\c1ccc(Br)cc1)n1nnc2cc(F)c(F)cc21`, the growth is 29.5% in experiment [1]; 69.8% in experiment [2]; 17% in experiment [3]; 33.9% in [4]; 32.1% in experiment [5]; 24% in experiment [6]. Further, the growth is 22.9% in [7]; 26.8% in [8]; 1.95% (active) in experiment [9]; 6.06% (active) in experiment [10]; 0% (active) in [11]; 8.14% (active) in experiment [12]. The growth in experiment [14] was 29.8%; in experiment [15], 62.5%; in experiment [16] it was 6.79% (active); in [18], 56.1%; in experiment [19], 1.66% (active).
On to `CC(CN1CCCCC1)C(=O)c1ccccc1` (centres undefined), for which the growth in experiment [1] was 102%; in experiment [2] it was 104%; in experiment [3] it was 105%; in experiment [4] it was 92.4%; in experiment [5], 96.7%; in experiment [6], 107%. Also, the growth was 101% in experiment [7]; 84% in experiment [8]; 106% in [9]; 97.3% in experiment [10]; 78% in [11]; 102% in experiment [12]. The growth in [13] was 101%; in [15], 106%; in [16] it was 109%; in experiment [17] it was 109%; in experiment [18], 103%; in experiment [19] it was 108%.
Turning to `CC1SC(c2ccc(OCc3ccccc3)cc2)N(NC(=O)C(O)(c2ccccc2)c2ccccc2)C1=O` (centres undefined), the growth in experiment [1] was 74.4%; in [2] it was 47%; in experiment [3], 85.6%; in experiment [4] it was 54.6%; in experiment [5], 58.6%; in experiment [6] it was 55.3%. Further, the growth is 44.3% in experiment [7]; 55.8% in [8]; 28.7% in experiment [9]; 35.9% in experiment [10]; -7.26% (active) in [11]; 77.8% in experiment [12]. Further, the growth in experiment [13] is 80.5%; in experiment [14] it was 54.7%; in experiment [15], 73.3%; in experiment [17], 31%; in experiment [18], 74.6%; in experiment [19] it was 63.5%.
